NCOA1 inh: inhibits human SRC1 coactivator. Q15788. HEK293 GAL4-SRC1 luciferase reporter, luminescence. inhibition, % at 3.6 µM. hit rate 0.12% among 360,000;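 active means inhibition above the campaign mean plus 3 SD, with each screening campaign given its own cutoff, cut at about 60% in these data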;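 further: 0% = DMSO treated cells and 100% = gossypol at 36 µM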
NR2F2 inh: blocks human COUP-TFII nuclear receptor | P24468 | HEK293T NGFI-A luciferase reporter, luminescence | inhibition, % at 8.6 µM | hit rate 0.7% among 370,000 | AID 686940;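 active means inhibition above a per-plate cutoff, mean inhibition of test wells between control levels plus 3 SD, cut at about 38% in these data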;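 further: cells cotransfected with COUP-TFII expression vector driving the NGFI-A reporter; 0% = median of COUP-TF2 test wells and 100% = reporter-only cells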
NR5A2 inv ag: suppresses constitutive activity of human LRH-1. O00482. HEK293T StAR-luciferase reporter, LRH-1 transfected, 24 h. inhibition, % at 3.6 µM. hit rate 0.13% among 360,000. AID 602396;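 active means inhibition above the mean inhibition of all tested compounds plus 3 SD, cut at about 73% in these data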;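 further: 0% = DMSO wells and 100% = reporter-only cells lacking LRH-1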
NCOA3 inh: inhibitors of human steroid receptor coactivator 3 (SRC3) | hit rate 0.17% among 360,000 | HEK293 GAL4-SRC3 luciferase reporter, luminescence | inhibition, % at 3.6 µM;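 active means inhibition above a per-campaign cutoff, the mean of all compounds plus 3 SD, cut at about 60% in these data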;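 further: 0% = DMSO-treated cells and 100% = gossypol-treated cells at 36 µM; higher means less SRC3-driven luciferase light from the GAL4 reporter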
SRC2 inh: inhibits human steroid receptor coactivator 2. Q15596. HEK293 GAL4-SRC2 luciferase reporter, luminescence. inhibition, % at 9 µM. hit rate 0.17% among 370,000. AID 651957;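 active means inhibition above the mean inhibition of all tested compounds plus 3 SD, set per campaign, cut at about 52% in these data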;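 further: 0% = DMSO treated cells and 100% = cells given Gossypol at 36 µM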
Efflux pump mplx: antifungal efflux pump inhibition, Nile Red retention; hit rate 0.44% among 330,000; S. cerevisiae Candida pump triplex; inhibition, % at 10 µM;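 active means plate passing quality check with inhibition over a set limit, or well fluorescence over plate mean plus 4 SD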;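 further: Nile Red retained in pooled yeast measured as flow cytometry median fluorescence; 0% = buffer negative control and 100% = Enniatin B positive control; higher means more Nile Red kept so more efflux inhibition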
Yeast cmpd fluor: compound fluorescence in yeast efflux pump counter-screen. hit rate 4% among 1,700. shares compounds with Efflux pump mplx. AID 588517. fluorescence ratio to DMSO, % at 10 µM. S. cerevisiae AD/pABC3, flow cytometry;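 active means fluorescence ratio to DMSO above its plate's cutoff, the plate mean ratio plus 5 SD, cut at about 210% in these data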;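 further: unstained yeast with no Nile Red so the signal is compound autofluorescence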
CaMdr1 efflux inh: blocks the Candida albicans Mdr1 efflux pump in yeast. shares compounds with Efflux pump mplx. S. cerevisiae AD/CaMDR1, Nile Red efflux, flow cytometry. inhibition, % at 10 µM. hit rate 1% among 1,700; in the data active means inhibition above about 26%;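 further: 0% = DMSO vehicle and 100% = reference inhibitor; higher means more Nile Red retained so more efflux inhibition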
Cdr2 pump inh: blocks the Candida albicans Cdr2 efflux pump in yeast. shares compounds with Efflux pump mplx. S. cerevisiae AD/CaCDR2, Nile Red retention, flow cytometry. Nile Red retention ratio vs DMSO, % at 10 µM. hit rate 4% among 1,700. AID 588520; in the data active means Nile Red retention ratio vs DMSO above about 190%;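 further: higher ratio means more blocking of Cdr2 efflux of the dye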
Cdr1 pump inh: inhibitors of Candida albicans Cdr1 efflux pump | shares compounds with Efflux pump mplx | S. cerevisiae AD/CaCDR1, Nile Red efflux, flow cytometry | inhibition, % at 10 µM | hit rate 1% among 1,700;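 active means inhibition above the screen-wide mean plus twice its standard deviation, cut at about 32% in these data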
The depositor's hits bear a star; / = not tested or not shown. Rows were chosen to be rich in hits. Some 1.2% of all compounds tested hit in one or more screens of this group.

SMILES | NCOA1 inh | NR2F2 inh | NR5A2 inv ag | NCOA3 inh | SRC2 inh | Efflux pump mplx | Yeast cmpd fluor | CaMdr1 efflux inh | Cdr2 pump inh | Cdr1 pump inh
Cc1ccc(N(C)C)cc1 | / | -5 | / | / | 13 | / | / | / | / | /
COc1ccc(OC)c(NC(=O)NNC(=O)c2cc3occc3[nH]2)c1 | -11 | 5 | -11 | 0 | -23 | 1.2* | 100 | 0 | 101 | 0
O=S(=O)(NC1CCCC1)c1ccc(S(=O)(=O)N2CCN(c3ccccc3)CC2)cc1 | -21 | -13 | 10 | -7 | 3 | 2.0* | 101 | 0 | 87 | 0
CC(Oc1ccc(Br)cc1)C(=O)Nc1nnc(C2CC2)s1 (centres undefined) | -6 | 2 | -3 | 1 | -9 | 0 | 99 | 0 | 109 | 0
COc1ccc(OCCCC(=O)Nc2ccc(N3CCCCC3)cc2)cc1 | 10 | -7 | -10 | 16 | 3 | 0 | / | / | / | /
Cc1nc(NC(=S)NC(=O)c2ccco2)sc1C(=O)N(C)C | -13 | -6 | -28 | -8 | -19 | 5.7* | 79 | 0 | 100 | 0
O=C(NCc1ccccc1)c1c[nH]c2ccc(S(=O)(=O)Nc3ccc4c(c3)OCCO4)cc2c1=O | 1 | -16 | -14 | 4 | -25 | 0 | / | / | / | /
Cc1ccc([N+](=O)[O-])c(C(=O)Nc2cccnc2Cl)c1 | 6 | -1 | 17 | 9 | -13 | 0 | / | / | / | /
Cc1ccc(N(CC(=O)NN=C2CCN(C)CC2)S(=O)(=O)c2ccc(C)cc2)cc1 | -13 | -12 | 9 | 1 | 6 | 0 | / | / | / | /
O=C(COC(=O)c1cc(Cl)ccc1Cl)NCCN1C(=O)CSC1=O | 4 | 8 | -5 | -1 | -19 | 32* | 95 | 0 | 101 | 0
COc1cccc(NC(=O)C/C(C)=N/NC(=O)c2ccccc2Cl)c1 | -36 | 6 | -33 | -41 | -38 | 0.8* | 100 | 0 | 94 | 0
NC1=NC[C@H](Cc2ccc(O)cc2)N1CCc1cc(C(F)(F)F)cc(C(F)(F)F)c1 | -8 | 11 | 22 | -11 | 8 | 0 | 105 | 0 | 100 | 0
CCCC(=O)C1=C(O)C(C(=O)OC)C(C)(C)CC1=N (centres undefined) | -2 | 1 | -5 | 12 | -6 | 0 | / | / | / | /
OC(COCc1cccs1)CN1CCN(c2cccc(C(F)(F)F)c2)CC1 (centres undefined) | 0 | 10 | 0 | -4 | 16 | 6.8* | 106 | 0 | 112 | 0
O=C(O)C1Cc2[nH]cnc2C(c2ccccc2O)N1 (centres undefined) | -2 | -9 | 14 | 7 | -9 | 1 | / | / | / | /
CC(C)C[C@H](NC(=O)c1nc[nH]c1C(=O)N(C)Cc1ccccc1)C(=O)OC(C)(C)C | -14 | 14 | 7 | 5 | 17 | 0.9* | 116 | 1 | 133 | 1
Cc1ccc(CC(=O)Nc2cccnc2)cc1 | 4 | -10 | 1 | 8 | 19 | 0 | / | / | / | /
Cc1cc(C)c(C(=O)CSC2=NC(N)=C(C#N)C3(CCCCC3)C2C(N)=O)cc1C (centres undefined) | -32 | 24 | -9 | -33 | -10 | 1.3* | 100 | 0 | 107 | 0
CC1=C(C(=O)Nc2ccccc2)C(c2cccc([N+](=O)[O-])c2)Nc2nc3ccccc3n21 (centres undefined) | -13 | -7 | -5 | 3 | -6 | 1.4* | 109 | 0 | 109 | 0
CCCCC(=O)Nc1cnc(NC(=O)c2ccco2)cc1C | -39 | -26 | -43 | -38 | -43 | 0 | / | / | / | /
CCN(C(=O)CSc1nnc2ccccn12)c1c(N)n(Cc2ccccc2)c(=O)[nH]c1=O | -10 | 14 | -17 | -3 | 12 | 5.8* | 77 | 0 | 91 | 0
O=C(COc1ccc(Br)cc1)Nc1nnc(C2CC2)s1 | 1 | -5 | -2 | 2 | -3 | 0 | 116 | 0 | 93 | 0
